The list is not random: actives were taken first. Their share in the collection is about 2.4%.
TNF necrop inh: inhibitors of TNF-alpha triggered necroptosis, primary screen, cell-based, Jurkat FADD-/-, single concentration | Jurkat FADD-/- TNF necroptosis rescue, ATP luminescence, 24 h; 0 = TNF only, 100 = no-TNF cells | activation (protection from cell death), % at 10 µM | hit rate 0.068% among 220,000 | AID 463075, 2010;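 active = activation, meaning protection from cell death, of at least 50% relative to plate controls; inactive = activation below 50%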;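 note: necroptosis triggered by 40 ng/mL TNF-alpha added together with compound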
Mcl1 Bid PPI: Mcl-1/Bid binding inhibitors, primary screen, biochemical, TR-FRET, 1536-well | Induced myeloid leukemia cell differentiation protein Mcl-1 (Homo sapiens), Q07820 | TR-FRET Mcl-1/Bid-Dy647 peptide binding | inhibition, % at 21.7 µM | hit rate 0.97% among 220,000 | AID 1021, 2008;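 active = compounds that cut the binding signal by more than half at the single screening dose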;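 note: His-tagged Mcl-1 with europium anti-His antibody binding Bid BH3 peptide; 0% = Mcl-1 plus peptide wells and 100% = peptide-only wells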
Target sequence (Q07820 whole entry, looked up): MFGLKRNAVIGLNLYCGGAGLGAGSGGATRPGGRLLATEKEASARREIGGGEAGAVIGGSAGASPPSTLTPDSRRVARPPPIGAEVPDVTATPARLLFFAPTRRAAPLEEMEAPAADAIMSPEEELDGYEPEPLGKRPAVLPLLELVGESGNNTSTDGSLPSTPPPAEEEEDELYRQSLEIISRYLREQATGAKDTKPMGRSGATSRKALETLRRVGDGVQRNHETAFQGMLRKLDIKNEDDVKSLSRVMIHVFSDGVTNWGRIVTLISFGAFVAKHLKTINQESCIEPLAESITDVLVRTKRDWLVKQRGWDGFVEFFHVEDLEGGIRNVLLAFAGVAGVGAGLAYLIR
Mcl1-Noxa inh: Mcl-1/Noxa binding inhibitors, primary screen, biochemical, TR-FRET, 1536-well | Induced myeloid leukemia cell differentiation protein Mcl-1 (Homo sapiens), Q07820 | hit rate 1.5% among 220,000 | inhibition, % at 21.7 µM | TR-FRET Mcl-1/Noxa peptide binding, 2 h;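 active = compounds that cut the protein-peptide binding signal by more than 50% relative to plate controls in a single-dose test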;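 note: His-tagged Mcl-1 with rhodamine Noxa BH3 peptide and terbium anti-His antibody; 0% = Mcl-1 plus Noxa peptide wells and 100% = peptide-only wells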
Bim-Mcl-1: inhibitors of Bim peptide binding to Mcl-1, primary screen, biochemical, bead-based flow cytometry, multiplex; Induced myeloid leukemia cell differentiation protein Mcl-1 (Homo sapiens), Q07820; inhibition, % at 10 µM; hit rate 0.1% among 190,000; Bim peptide-Mcl-1 binding; in the data active = inhibition above about 40%;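 note: 0% = no compound tracer wells and 100% = peptide blocker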
MCL1-BIM inh: inhibitors of MCL1 binding to BIM-BH3, primary screen, biochemical, fluorescence polarization. hit rate 0.68% among 320,000. GST-MCL1 / FITC-Bim-BH3 fluorescence polarization. inhibition, % at 10.9 µM. Induced myeloid leukemia cell differentiation protein Mcl-1 (Homo sapiens), Q07820;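 active = inhibition above the mean inhibition of all tested compounds plus 3 SD, set per campaign, cut at about 40% in these data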;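 note: 0% = DMSO wells and 100% = unlabeled Bim-BH3 peptide control; higher means more loss of mP so more displacement of Bim peptide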
L929 necroptosis: inhibitors of zVAD-triggered necroptosis, primary screen, L929 cells | L929 zVAD necroptosis rescue, ATP luminescence, 24 h; with zVAD 60 µM | viability rescue, % at 10 µM | hit rate 0.38% among 220,000 | AID 1377, 2008;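 active = activation, scaled between plate controls, above about 75%, limit read from the data; inactive = activation under that limit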;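 note: 0% = zVAD with DMSO and 100% = DMSO alone without zVAD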
* = called active by the depositor; nt = not tested or not shown.

SMILES	TNF necrop inh	Mcl1 Bid PPI	Mcl1-Noxa inh	Bim-Mcl-1	MCL1-BIM inh	L929 necroptosis
COc1ccc(S(=O)(=O)Nc2cc3[nH]c(=O)oc3cc2C)cc1	nt	nt	nt	nt	9	nt
Cc1cc2nc(CO)[nH]c2cc1C	2	-28	-1	nt	4	0
CCc1cc(C(c2ccc(F)cc2)N2CCOCC2)c(NC(=O)c2ccccc2)s1 (stereo not drawn)	-8	68*	21	0	4	0
COCCCNC(=O)CN(c1cc([N+](=O)[O-])ccc1OC)S(C)(=O)=O	-2	-7	-2	0	1	0
O=[N+]([O-])c1cc(CN2CCOCC2)c2cccnc2c1O	0	-16	94*	-1	nt	1
C=CCOc1c(OC)cc(/C=N/Nc2cccc(C(=O)O)c2)c(Br)c1Br	-5	78*	88*	-4	13	1
CN(C)c1ccc(NC(=O)CSc2nnc(-c3ccco3)c(-c3ccco3)n2)cc1	nt	nt	nt	nt	32	nt
Nc1ccccc1N=c1ssnc1Cl	1	-20	54*	-7	nt	5
NS(=O)(=O)c1ccc(CNC(=O)c2cc(-c3cccnc3)nc3ccc(Cl)cc23)cc1	nt	nt	nt	nt	0	nt
CC1(c2ccccc2)CC(C)(C)N2C(=O)/C(=C3\SC(=S)NC3=O)c3cccc1c32 (stereo not drawn)	-2	93*	111*	-9	25	0
CCc1noc(C)c1C(=O)Nc1ccccc1C(C)(C)C	nt	nt	nt	nt	-33	nt
CCC1Oc2ccc(C)cc2N(CC(=O)N(Cc2cccnc2)Cc2ccc(C)o2)C1=O (stereo not drawn)	-2	71*	64*	1	1	0
CCOc1ccccc1CNc1ccc(O)cc1	-10	-26	72*	7	nt	0
Cc1ccc(Nc2ccc(N)cc2S(=O)(=O)O)cc1	1	-27	21	nt	35	0
COc1ccc(CNC(=O)Cn2cccc2C(=O)c2ccccc2)cc1	nt	nt	nt	nt	8	nt
C=CCn1c(=S)[nH]c2sc3c(c2c1=O)CCC3	-2	-56	56*	-4	nt	-1
COc1ccc(C2=CC3=C(Br)C(=O)C(C)(OC(=O)C4CCCC4)C(=O)C3=CO2)cc1 (stereo not drawn)	3	-44	27	nt	42*	0
O=C(O)c1ccccc1C(=O)NCCc1c(C(=O)O)[nH]c2ccc(Cl)cc12	1	-36	21	nt	0	2
Cc1cc2nc3n(c2cc1C)CC1CC(C(=O)NCc2ccco2)N(C)C31 (stereo not drawn)	1	-67	-18	nt	0	-1
Cn1ncc(SCc2ccccc2)c(Cl)c1=O	-16	-18	14	nt	7	-1
CCN(CC)CC(=O)Nc1cc(N(C)C)nc2ccccc12	0	37	48	nt	-2	0
N#Cc1c(SCc2ccc(Cl)cc2)sc(C(=O)c2ccccc2)c1N	-2	-21	20	5	-11	34
Cc1cc(C)nc(N/N=C/C2=C(N3CCOCC3)C(=C/c3ccccc3)/CC2)n1	-10	-21	53*	-3	10	0
COc1ccccc1N1CCN(C(=O)CCNS(=O)(=O)c2cc(Br)cnc2N)CC1	nt	nt	nt	nt	7	nt
CC(=O)c1ccc(N2CCN(CC(=O)Nc3ccc4c(c3)OCCO4)CC2)cc1	nt	nt	nt	nt	8	nt
SMILES	TNF necrop inh	Mcl1 Bid PPI	Mcl1-Noxa inh	Bim-Mcl-1	MCL1-BIM inh	L929 necroptosis
Cc1ccc(OCCCC(=O)Nc2nccs2)cc1	-1	-6	4	-4	-2	0
COc1ccc(-n2cnc3cc(NS(=O)(=O)c4ccccc4)ccc32)cc1	53*	1	12	-3	11	-1
COc1cc(NC(=O)COC(=O)Cn2cnc3c2c(=O)n(C)c(=O)n3C)cc(OC)c1	nt	nt	nt	nt	-7	nt
CCN(CC)CCn1nc2c3c(cccc3c1=O)-c1ccccc1-2	-11	-3	70*	-1	6	46
O=C(N/N=C/c1cccnc1)c1cccc(S(=O)(=O)Nc2cccc(Cl)c2)c1	0	-4	-6	0	6	4
CCN(CC)CCn1c(SCC(=O)Nc2ccc3c(c2)CCC3)nc2ccccc2c1=O	nt	nt	nt	nt	15	nt
CC1CN(C(=O)c2cc(S(=O)(=O)N(C)c3ccc(F)cc3)ccc2Cl)CC(C)O1 (stereo not drawn)	nt	nt	nt	nt	9	nt
O=c1c(Cl)c(O)c2cccc3c4ccccc4n1c23	3	18	65*	-3	3	nt
O=C(NCC(c1ccc(F)cc1)N1CCOCC1)c1ccco1 (stereo not drawn)	nt	nt	nt	nt	4	nt
CC1CN(C(=O)c2ccc(OC3CCN(Cc4ccccn4)CC3)cc2)CCN1C (stereo not drawn)	nt	nt	nt	nt	6	nt
C#CCOCCOCCOCCNc1nc(N2CCN(C(=O)[C@H]([C@@H](C)CC)n3cc([C@@H](N)CO)nn3)CC2)nc(N2CCN(C(=O)[C@H]([C@@H](C)CC)n3cc([C@@H](N)CC(C)C)nn3)CC2)n1	0	56*	23	-2	43*	1
CCCCNC(=O)[C@H]1N2C(=O)c3c(ccc(OC)c3OC)C2SC1(C)C (stereo partly drawn)	nt	nt	nt	nt	11	nt
COc1ccccc1COCC(O)CNCC1(N2CCCCC2)CCCCC1 (stereo not drawn)	-1	62*	12	-2	7	0
Oc1ccc(Br)cc1-c1cc(-c2ccc(Cl)cc2)n[nH]1	-5	10	82*	-2	9	0
COc1ccc2c(=O)c3c(=O)n(-c4ccc(C)cc4)c(-c4ccccc4)nc3oc2c1	0	48	81*	nt	7	0
Cc1ccc(C(=O)Nc2ccc(N3CCCC3)cc2)cc1	0	-35	78*	-1	1	18
Cc1cc2nc(/C=C/c3nc4cc(C)c(C)cc4[nH]3)[nH]c2cc1C	4	22	79*	nt	-3	1
CCCCn1c(SCC(=O)c2ccc(O)c(O)c2)nc2ccsc2c1=O	0	-11	55*	-5	0	1
CC(=O)NNC(=O)c1sc(=S)n2c1[nH]c(=O)c1sccc12	1	-20	68*	-7	26	2
COc1cccc(/C=C2\SC(=O)NC2=O)c1OCc1ccc(C(=O)O)cc1	0	-60	7	0	6	3
CCc1ccc(C(CC(=O)c2ccc(Cl)cc2)C(=O)O)cc1 (stereo not drawn)	-2	96*	7	-2	7	0
O=C(Nc1ccc(N2CCOCC2)cc1)Nc1ccc2nc(-c3ccco3)c(-c3ccco3)nc2c1	-10	42	102*	7	12	16

Assay outcomes from PubChem BioAssay.
